# Measured values taken from PubChem BioAssay AID1711 (National Center for Advancing Translational Sciences (NCATS), 2009).
# Results filed as inconclusive are left out. Unmarked numbers belong to inactive results. Activity calls are given as the source filed them. The call rests on the fitted dose curve; in most records, active means well fitted curve in the direction sought with a large enough effect; inconclusive means small, poorly fitted or top-dose-only effect, or another doubt; inactive means no such curve, though single readings can be large or run the other way.
# Molecular target: Caspase-1 (Homo sapiens) (UniProt P29466)
# Sequence (P29466 whole entry, looked up): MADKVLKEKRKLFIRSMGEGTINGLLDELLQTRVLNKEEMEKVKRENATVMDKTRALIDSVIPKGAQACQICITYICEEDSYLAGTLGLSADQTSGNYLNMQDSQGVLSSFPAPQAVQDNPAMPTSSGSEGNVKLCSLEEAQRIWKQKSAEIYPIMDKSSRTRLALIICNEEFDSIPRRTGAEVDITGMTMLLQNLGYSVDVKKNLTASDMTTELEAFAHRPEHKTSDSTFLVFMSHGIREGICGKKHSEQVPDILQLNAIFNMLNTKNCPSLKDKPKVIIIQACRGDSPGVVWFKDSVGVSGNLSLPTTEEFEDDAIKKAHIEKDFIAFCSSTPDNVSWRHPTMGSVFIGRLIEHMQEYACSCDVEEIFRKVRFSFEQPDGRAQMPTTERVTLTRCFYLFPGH
# Test: Concentration-Response Counterscreen for Tau: Redox Active Inhibitors of Caspase-1
# Conditions: purified caspase-1, Ac-WEHD-AFC fluorescence kinetic; series mostly up to 40.6 µM; activity change, negative = inhibition: at the top concentration
# Source text: NIH Molecular Libraries Probe Production Network [MLPCN] NIH Chemical Genomics Center [NCGC] MLPCN Grant: X01 MH083262-01 Assay Provider: Carlo Ballatore, University of Pennsylvania NCGC Assay Overview: The microtubule-associated protein tau is an abundant protein in the axons of neurons that stabilizes microtubules. With its ability to modulate microtubule dynamics, tau contributes directly or indirectly, to key structural and regulatory cellular functions. Particularly important is the influence tau exerts on axonal transport, which allows signaling molecules, trophic factors and other essential cellular constituents to travel along the axons. Under pathological conditions, tau becomes sequestered into insoluble aggregates called neurofibrillary tangles. This phenomenon is believed to have pathological consequences by promoting axonal transport deficits that ultimately lead to synaptic dysfunction and neuronal loss. To examine the selectivity of tau fibrillization inhibitors, compounds were tested in an in vitro assay for caspase-1 activity. This assay is a counterscreen for tau fibrillization inhibitors to identify non-specific oxidizing agents; an active site cysteine in caspase-1 must remain in a reduced state and the enzyme is inactivated by oxidative compounds. Caspase-1 activity was monitored using a profluorescent substrate that upon enzymatic cleavage yields a fluorescent probe that is detectable at 405 nm excitation and 525 nm emission. Scheer, J. M., Wells, J. A., and Romanowski, M. J. (2005) Protein Expression and Purification 41, 148-153.
# NCGC Assay Protocol Summary: Caspase-1, kindly provided by Dr. James Wells (University of California, San Francisco), was purified and assayed at 100 nM in buffer containing 50 mM HEPES pH 7.5, 50 mM KCl, 200 mM NaCl, and 0.1% CHAPS. Caspase-1 was dispensed at 3 uL/well into black solid 1536-well plates and incubated 5 min with various concentrations of test compound, with subsequent addition of 1 ul/well Ac-WEHD-AFC substrate (20 uM final concentration). Within 1 minute of substrate addition, fluorescence intensity (405 nm excitation and 525 nm emission) was measured on a ViewLux (PerkinElmer) every 30 s for 10 min. The first 3 minutes of fluorescence values were linear and used to calculate the slope of substrate conversion as a measure of enzyme activity.
SMILES,"activity change, negative = inhibition [%]",Potency
Nc1scc2c(CO)nn(-c3ccccc3)c(=O)c12,-19.2,–
Nc1scc2c(C(=O)O)nn(-c3ccccc3)c(=O)c12,-14.5,–
Nc1cc(-c2ccccc2)c[nH]c1=O,–,7.94 µM (active)
CCOC(=O)c1nn(-c2ccccc2)c(=O)c2c(N)sc(C)c12,-9.73,–
CCOC(=O)c1nn(-c2ccc(OC)cc2)c(=O)c2c(N)scc12,–,inactive
Nc1nn(-c2ccccc2)c(=O)c2c(N)scc12,-11.3,–
CCOC(=O)c1ccc(-n2nc(C(=O)OCC)c3csc(N)c3c2=O)cc1,-20.3,–
CCOC(=O)c1nn(-c2ccc(F)cc2)c(=O)c2c(N)scc12,-19.8,–
CCOC(=O)c1nn(-c2ccccc2)c(=O)c2c(NC(=O)c3ccccc3)scc12,-8.05,–
CCOC(=O)c1nn(-c2ccccc2F)c(=O)c2c(N)scc12,7.77,–
CCOC(=O)c1nn(-c2cccc(C(F)(F)F)c2)c(=O)c2c(N)scc12,-16.5,–
CCOC(=O)c1nn(-c2ccc(Cl)c(Cl)c2)c(=O)c2c(N)scc12,-2.84,–
CCOC(=O)c1nn(-c2ccccc2)c(=O)c2c(N)scc12,-11,–
Nc1scc2c(C(=O)N3CCOCC3)nn(-c3ccccc3)c(=O)c12,-10,–
CC(=O)Nc1sc(C)c2cnn(-c3ccccc3)c(=O)c12,-3.22,–
CCOC(=O)c1nn(-c2ccc(C)c(C)c2)c(=O)c2c(N)scc12,1.88,–
CCOC(=O)c1nn(-c2ccccc2)c(=O)c2c(NC(C)=O)scc12,-13.9,–
COc1ncc(-c2ccccc2)cc1N,–,15.8 µM (active)
CCOC(=O)c1nn(-c2ccc(C)cc2)c(=O)c2c(N)scc12,-3.58,–
